B1: LC3A_3_1549 (protein)
chain: MEELLEETLKRLKEAGASEEVIEAVRKALQALIDRGYEEALKEFAREVEELIGLPDEILLDFAEEVLRAIEEEDLNEEELIERIKEIATIAKNEGEIIEL
B2: LC3A_28_855 (protein)
chain: SETRKSIEEAREELEKAREAKEPAVITVTVTSDVTEEEVEEVIELIKEAAEASKEVPDLTLIIDFEGEIDPEHLNRITDAADEAIKKNPKLNVIFALDEE
B3: LC3A_147_414 (protein)
chain: TVVEIDILVKSKEAVEKIKERMKEIVKELKAKGYKVKLEIKVEEVEPGVYLVDITIEIEAETKEDAEAAANFVLDKIDEMEEELKDEILGSLISVEIEEK
B4: LC3A_127_214 (protein)
chain: EKEKLIKELLELIRKAQELLAKPDYDLEEIRKLLEEAIKVAKELLKLDERFKPVLEDLESALKLVDQMENLSPAEQEEARERVSMLLDGAEIELLSLELK
B5: LC3A_147_516 (protein)
chain: YKVTVEIDLLLKNSKELAEEMAEEIKEYLESKGYEVEVELEFEEDEDGTIFAKITITVKAETKEEAEKVANEVLEKIDELLEKYKDKILGALISVSIEEE
B6: LC3A_147_517 (protein)
chain: YLVEVEIDMLLKNSKELAEEIAKEIEERLKEKGYKVEVELEFEEDEDGTIFADITIKVEAETLEEAKEVANEILDIIDELLEKNKDKILGALISVSITKK
B7: LC3A_132_295 (protein)
chain: MEEKAEKYLKELKALIAAAKANIDDDAKVTALLKEIEAKIEEAEKELTPEEVAKVFEEVADELWALSQVFDAAGKEQLALEADGLAIEAASLALRAKEKI
B8: LC3A_45_1925 (protein)
chain: MWEATLDVLVPRELAEKAYATAKELMAELEAEHGPDLRVDWATLDESYAASKDEEDVYLEIRIYHPDEQVALDAADRLEDELNAALGGKASSIISLKKLP
B9: LC3A_free_8_2533 (protein)
chain: KREEFVNKALELLDEFEEEIRKKAKELGLDELDILDLELLIGSLKIEVVELRDKPMEEILKTIEEGLEEIIEEAKELSEELAEKVEELAEEILEELKEMM
B10: LC3A_147_503 (protein)
chain: YLLKVDIDIIVKNAEEEVKKMVEEIEEELKKKGFEVKVKINIEQLDENTTYISINIEVKAKTKEEAEEAANYIIDKFDKYLEENKDKILGALISVEIEKE
B11: LC3A_28_660 (protein)
chain: SATREAADAAIAAARAAAARGEPAVITLTVTGDATPEDIDYVLAALEEIAAILAPIPGSAIVIDLEAGVDPEHRQRIIDKAEELEKRYPNVTVIIAEEEE
B12: LC3A_3_1416 (protein)
chain: MEEAKKKALEALKKAGHSEETLKALNELVDLLEARGAEEEAKEVLELVLENKDISSELLLEVLNEAIELLTVKKLSPEEVIKELKEELRIARNEEEIIEL
B13: LC3A_3_1375 (protein)
chain: SEELIEETLAYLREKGKSEETLEAVRRAMEALAEKGYEEALKTFAELLKEMEDLPDEILLDFAEDVLEAVENEDLNEEELIEFIKEEARVARSEGEIIEL
B14: LC3A_free_8_2497 (protein)
chain: SRQEIVDRLLELIDELEEELEEKAKELGLSELDILDITLELGSLKAEIISNSDEPLEVIREELEEGLEEIIELTEELSEELEELAEEGAEKILEELEELE
B15: LC3A_28_1014 (protein)
chain: SHMEERVAALIAEIEAALAKGEYVVATLTITPEDSLEEVKAAMERVGKAALEAAKKGIVDVVVDLEKGVSQEKLDAVMEAADELEKKAPKLNVVIALEEE
B16: LC3A_free_0_2106 (protein)
chain: MTVVGEVLAITEKALTPEQLKKVKEEMEKIAKELEEEYGMKVEVTVKEVDGRTVFTLKFSKEGLSIEEAIEIVDEVADKLEEKLKELGADVTIYTSVYEE
B17: LC3A_17_542 (protein)
chain: MEEIKKELEELLKKLEKLVEKLAEYDPEKAKKLKKKLEEAKKLIKAGKLKEAAELLAEAAREAAEAWEELEPEYGTEASVYAMEASGLELEAIGILLKLD
B18: LC3A_17_544 (protein)
chain: MEELKKELEKLLKKLEELVKELEKYDPEKAKKLKKQLEEAKKLIKAGKLREAAELLAKAAREAADAFEKLEPKYGTKASVLAMEASGLELEAIRILLKLE
B19: LC3A_28_1074 (protein)
chain: SAVEEENEKILKEAKEAKEKGEPAVITIKIDESDTDEDIEKKLETIREVAEILKDVEGAAIIIDLEGEKALSRLDEVADLADELEEKYPNLTVIIALDDE
B20: LC3A_free_46_2358 (protein)
chain: YKAEIDIDLLHEDKEVLEKAVEEIEKAAREIAEKYGLKVEIEKEFEKLPDGSYYARIRITLEGEDKEKVEEAVNELINEIDKISKKYDVASIISYEIEEK
B21: LC3A_free_8_2524 (protein)
chain: SKQEFANKATEVLDELEEKLRKALEELGASRLDILEAEVLVGSIIAEVISLSDKEPEEQLKAIKEGLKDLVEELEKYKETVKKLADEALKKIEEIKKELE
B22: LC3A_147_445 (protein)
chain: VKVEVTIGVLMKNKPEVGDELVEKLRETAEAAGAEVEVEVEREKIDENTVYLLIKLTLTTETREAAEALANKVIDTVEEFAEKHKDEILGYIISVEISEA
B23: LC3A_127_188 (protein)
chain: EIEKLIKELLKELEKLSELLSSPDFDLEEAEKLAKKILKLAKELEKLDPRFKPLVEDAKELLKIIEEMKNASPAEQEELKEHALMLVEGMEIEALSLELK
B24: LC3A_free_46_2376 (protein)
chain: YKIEIDIYFSAMSKEKAEEMAEEIKKAAEEISKKTGVKIEVEVKIITDENGETWLEVKVTIEGEDKEKALKAATELIDKFDEIAEKHGVSLIISVEEIDE
B25: LC3A_59_2018 (protein)
chain: SEELEALRERLREAVDDIDAFVAIVREGLERFRDDPERVRALLRAAMDVIVEELGMDPEEAEKTLAEMLAIWETEPDKEEAIARVTELVRDTLLLTPIEE
B26: LC3A_free_8_2515 (protein)
chain: MNQEFANKATEILEELEEKLVELLKEKGASELDILEAELLIGSAIAEVISLSDKSPEEILKAIRESLEELVEELEEHREEVKELAEEALKKIEEKKKELE
B27: LC3A_3_1855 (protein)
chain: MEEIIEEALKLLKELGRSEETIEAARKLLEALKERGFEEAAKVLLEELKKLKNVSDEDLLEMFNELLKALEEEDLNEEEAIELIKSEARVLLNAEEIEEL
B28: LC3A_3_1647 (protein)
chain: PEEEVEETVELLREAGHSEETIEAFRETAEALLERGYEEALRVLIEETRELLDLPDEILLAMLEEVLRVIKEEDLSEEEVIEEIRRIARIARSEGEIIEL
B29: LC3A_free_39_2193 (protein)
chain: SAAETEKAKAELLALAAEAGEEAKKLAEEIIKLIGEDLEKLKKLLEALKKAKEAGVDVLEVLKEALELAKELKKQGKSKEEIFEEVLELIEDAINLIPID

Whole data set: some 2,300 sequences, median “median log2 fold change of GCK-ALFA target abundance (FLAG IP / Myc IP barcode read proportion)” near 0.095, cut for the lowest 2% near -0.47. The list comes from a sample in which the lowest values are over-represented; it also holds similar and randomly drawn sequences.

In this experiment the target is MAP1LC3A, Q9H492. As to the kind of experiment: median log2 fold change of GCK-ALFA target abundance (FLAG IP / Myc IP barcode read proportion) (log2 ratio); each designed protein is fused to an ALFA-tag nanobody in HEK293 cells to bring the named protein to FLAG-tagged glucokinase (GCK); Myc marks an untargeted standard; higher = target protein stabilised (more abundant). To be noted: target protein: 3xFLAG-MCP-GCK-ALFA reporter; HEK293 landing pad (RPLP). As for the experimental part:
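LABEL-seq trans screen in HEK293 landing-pad cells. Each de novo designed 100-aa effector handle, binding the indicated effector (E3 ligase, DUB or autophagy protein), is fused to a constant NbALFA target handle and induced with 2 ug/mL doxycycline. A FLAG-MCP-GCK-ALFA target and a Myc-MCP standard reporter were transfected, and after 48 h circRNA barcodes were recovered by anti-FLAG and anti-Myc IP and sequenced. The value is the median across barcodes (at least 3 per design) of log2(FLAG/Myc read-proportion ratio), with the two transfection replicates pooled. Negative values mean degradation and positive values mean stabilisation of the target.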
For B1, the “median log2 fold change” value turned out to be 0.258.

Regarding B2, the “median log2 fold change” value was 0.127.

For the molecule B3, the “median log2 fold change” value was -0.515.

B4: the “median log2 fold change” value worked out at 0.409.

With B5, the “median log2 fold change” value is -0.0638.

For the molecule B6, the “median log2 fold change” value is -0.778.

Regarding B7, the “median log2 fold change” value turned out to be 0.0471.

B8: the “median log2 fold change” value was -0.101.

On to B9, for which the “median log2 fold change” value is -0.133.

Take B10: the “median log2 fold change” value is -0.665.

In the case of B11, the “median log2 fold change” value came to 0.104.

As to B12, the “median log2 fold change” value was found to be 0.297.

On to B13, for which the “median log2 fold change” value was found to be 0.306.

For B14, the “median log2 fold change” value is -0.679.

For the molecule B15, the “median log2 fold change” value is -0.297.

For the molecule B16, the “median log2 fold change” value is -0.0524.

As for B17, the “median log2 fold change” value was -0.71.

Take B18: the “median log2 fold change” value was found to be 0.0592.

Consider B19, for which the “median log2 fold change” value is 0.0473.

Regarding B20, the “median log2 fold change” value was -0.026.

Regarding B21, the “median log2 fold change” value is -0.575.

As for B22, the “median log2 fold change” value is -0.265.

As for B23, the “median log2 fold change” value came to 0.156.

On to B24, for which the “median log2 fold change” value is -0.231.

For B25, the “median log2 fold change” value was -0.587.

For the molecule B26, the “median log2 fold change” value worked out at 0.159.

B27: the “median log2 fold change” value came to 0.224.

Turning to B28, the “median log2 fold change” value is 0.138.

As to B29, the “median log2 fold change” value is 0.242.

Values taken from the supplement of paper PMC12632987.
